# Experimental data: the supplement of paper PMC10849652
# Targets with a hit are over-represented here; the source holds about 7,900 in all. About 0.6% of all pairs of compound and target were hits. Values without a mark were called inactive.
# Assays:
# Assay in all cases: log2 fold change, soluble protein after heating vs DMSO (PISA); higher = thermal stabilisation; K562 cells, 10 uM, 30 min; active = over 0.2 and 3.5 SD of the protein, either way, in both replicates (recomputed)
# [1] = compound: CS(=O)(=O)c1ccc(-c2cnc(N)c(C(=O)Nc3ccccc3)n2)cc1
# Method in brief: (§1)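 Thermal stability values are relative to control samples and come from duplicates. They are expressed as log2 fold changes. For measurement, K562 cells (2×10^6 cells/mL) received 10 μM compound for 30 min, and aliquots were heated for 3 min over 48°C-58°C, pooled, and extracted at 4°C in PBS with 0.5% NP-40. Soluble protein, the supernatant after 21,000xg for 90 min, was quantified by TMTpro 16plex LC-MS/MS with equalised channel sums.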
# crizotinib = compound: C[C@@H](Oc1cc(-c2cnn(C3CCNCC3)c2)cnc1N)c1c(Cl)ccc(F)c1Cl [crizotinib]
# Method in brief: as §1
# [2] = compound: C[C@@H]1COCCN1C2=NC(=NC(=C2)C3(CC3)S(=O)(=O)C)C4=C5C=CNC5=CC=C4
# Method in brief: as §1
# [3] = compound: C[C@H](C1=CC=C(C=C1)C(=O)NC2=C3C=CNC3=NC=C2)N
# Method in brief: as §1
# duvelisib = compound: C[C@H](Nc1ncnc2nc[nH]c12)c1cc2cccc(Cl)c2c(=O)n1-c1ccccc1 [duvelisib]
# Method in brief: as §1
# gandotinib = compound: Cc1cc(Nc2cc(CN3CCOCC3)c3nc(C)c(Cc4ccc(Cl)cc4F)n3n2)n[nH]1 [gandotinib]
# Method in brief: as §1
# tozasertib = compound: Cc1cc(Nc2cc(N3CCN(C)CC3)nc(Sc3ccc(NC(=O)C4CC4)cc3)n2)n[nH]1 [tozasertib]
# Method in brief: as §1
# [4] = compound: Cc1cc(SCc2sc(-c3ccc(C(F)(F)F)cc3)nc2C)ccc1OCC(=O)O
# Method in brief: as §1
# doramapimod = compound: Cc1ccc(-n2nc(C(C)(C)C)cc2NC(=O)Nc2ccc(OCCN3CCOCC3)c3ccccc23)cc1 [doramapimod]
# Method in brief: as §1
# ispinesib = compound: Cc1ccc(C(=O)N(CCCN)[C@@H](c2nc3cc(Cl)ccc3c(=O)n2Cc2ccccc2)C(C)C)cc1 [ispinesib]
# Method in brief: as §1
# Chain of UniProt Q9Y6H3 (Q9Y6H3 whole entry, looked up): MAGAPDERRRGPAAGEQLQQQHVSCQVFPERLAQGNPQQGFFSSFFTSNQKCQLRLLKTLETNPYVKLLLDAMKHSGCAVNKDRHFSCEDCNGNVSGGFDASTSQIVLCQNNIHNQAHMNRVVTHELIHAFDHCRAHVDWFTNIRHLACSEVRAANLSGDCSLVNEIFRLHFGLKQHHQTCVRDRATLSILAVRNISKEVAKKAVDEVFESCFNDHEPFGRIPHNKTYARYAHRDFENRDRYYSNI
# Chain of UniProt P49189 (P49189 whole entry, looked up): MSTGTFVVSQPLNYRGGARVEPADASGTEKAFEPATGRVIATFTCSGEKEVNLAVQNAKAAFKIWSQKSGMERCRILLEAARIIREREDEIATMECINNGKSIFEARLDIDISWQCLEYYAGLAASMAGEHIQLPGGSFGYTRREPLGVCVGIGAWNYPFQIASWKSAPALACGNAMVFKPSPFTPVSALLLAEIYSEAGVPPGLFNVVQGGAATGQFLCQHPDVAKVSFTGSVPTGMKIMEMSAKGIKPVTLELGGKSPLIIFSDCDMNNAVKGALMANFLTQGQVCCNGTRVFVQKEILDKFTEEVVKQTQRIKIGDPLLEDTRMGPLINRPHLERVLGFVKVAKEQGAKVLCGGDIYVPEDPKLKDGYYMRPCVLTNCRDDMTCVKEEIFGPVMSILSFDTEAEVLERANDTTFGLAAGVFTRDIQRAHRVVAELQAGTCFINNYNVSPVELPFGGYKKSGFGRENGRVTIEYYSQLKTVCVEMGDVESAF
# Chain of UniProt Q9Y312 (Q9Y312 whole entry, looked up): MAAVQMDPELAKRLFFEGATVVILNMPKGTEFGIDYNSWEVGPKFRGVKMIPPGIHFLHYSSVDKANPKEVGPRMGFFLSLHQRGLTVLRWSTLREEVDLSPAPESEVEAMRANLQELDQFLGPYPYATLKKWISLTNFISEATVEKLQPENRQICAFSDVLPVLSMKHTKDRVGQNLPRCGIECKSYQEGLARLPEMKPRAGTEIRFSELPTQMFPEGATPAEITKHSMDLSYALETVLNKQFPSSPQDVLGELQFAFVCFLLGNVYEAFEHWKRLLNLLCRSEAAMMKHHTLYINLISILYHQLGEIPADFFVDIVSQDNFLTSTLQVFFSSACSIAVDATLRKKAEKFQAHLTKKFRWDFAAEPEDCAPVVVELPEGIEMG
# Chain of UniProt Q9UKG1 (Q9UKG1 whole entry, looked up): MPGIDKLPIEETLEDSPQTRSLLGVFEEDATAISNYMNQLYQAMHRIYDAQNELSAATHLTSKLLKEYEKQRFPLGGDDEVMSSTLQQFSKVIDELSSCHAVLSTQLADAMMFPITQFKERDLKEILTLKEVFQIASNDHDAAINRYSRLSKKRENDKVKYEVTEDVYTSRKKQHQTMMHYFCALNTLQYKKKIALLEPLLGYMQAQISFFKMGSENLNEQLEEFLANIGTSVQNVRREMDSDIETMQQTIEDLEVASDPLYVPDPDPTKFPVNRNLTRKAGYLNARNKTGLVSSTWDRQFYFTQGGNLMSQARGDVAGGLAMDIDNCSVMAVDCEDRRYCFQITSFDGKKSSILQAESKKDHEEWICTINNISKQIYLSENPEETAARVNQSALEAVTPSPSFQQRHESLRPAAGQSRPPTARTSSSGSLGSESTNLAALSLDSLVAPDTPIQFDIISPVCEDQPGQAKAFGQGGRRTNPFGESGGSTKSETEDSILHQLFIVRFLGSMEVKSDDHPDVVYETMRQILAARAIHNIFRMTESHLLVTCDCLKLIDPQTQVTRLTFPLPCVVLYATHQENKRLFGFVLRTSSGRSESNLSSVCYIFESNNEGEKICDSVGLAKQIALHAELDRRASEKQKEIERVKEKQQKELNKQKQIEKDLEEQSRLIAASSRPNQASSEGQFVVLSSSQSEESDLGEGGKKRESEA
# Chain of UniProt Q10589 (Q10589 whole entry, looked up): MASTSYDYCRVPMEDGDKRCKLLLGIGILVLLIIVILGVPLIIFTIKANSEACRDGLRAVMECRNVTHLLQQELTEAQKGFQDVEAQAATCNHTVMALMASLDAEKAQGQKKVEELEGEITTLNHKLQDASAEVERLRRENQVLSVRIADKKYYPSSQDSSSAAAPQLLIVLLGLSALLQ
# Chain of UniProt Q9UJX6 (Q9UJX6 whole entry, looked up): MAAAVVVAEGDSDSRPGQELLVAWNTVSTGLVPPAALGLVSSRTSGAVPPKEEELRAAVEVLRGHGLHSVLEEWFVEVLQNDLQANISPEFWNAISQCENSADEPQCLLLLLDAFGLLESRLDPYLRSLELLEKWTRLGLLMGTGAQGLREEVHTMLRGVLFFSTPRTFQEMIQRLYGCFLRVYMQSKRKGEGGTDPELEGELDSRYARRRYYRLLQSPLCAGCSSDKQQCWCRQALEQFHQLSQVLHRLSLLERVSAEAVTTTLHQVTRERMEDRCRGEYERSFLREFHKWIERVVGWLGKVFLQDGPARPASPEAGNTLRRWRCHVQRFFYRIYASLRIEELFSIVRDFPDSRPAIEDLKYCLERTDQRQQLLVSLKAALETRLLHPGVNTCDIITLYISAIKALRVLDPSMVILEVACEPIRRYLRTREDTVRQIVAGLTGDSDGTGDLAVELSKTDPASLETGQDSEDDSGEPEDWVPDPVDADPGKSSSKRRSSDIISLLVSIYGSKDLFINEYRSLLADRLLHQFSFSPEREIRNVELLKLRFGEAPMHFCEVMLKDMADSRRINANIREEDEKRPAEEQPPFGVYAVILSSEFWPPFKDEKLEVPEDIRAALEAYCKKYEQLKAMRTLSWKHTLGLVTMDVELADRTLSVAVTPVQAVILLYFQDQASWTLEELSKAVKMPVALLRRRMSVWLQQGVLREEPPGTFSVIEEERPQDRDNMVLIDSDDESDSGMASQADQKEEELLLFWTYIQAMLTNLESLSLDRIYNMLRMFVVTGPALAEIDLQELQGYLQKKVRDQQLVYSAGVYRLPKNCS
# Chain of UniProt Q14137 (Q14137 whole entry, looked up): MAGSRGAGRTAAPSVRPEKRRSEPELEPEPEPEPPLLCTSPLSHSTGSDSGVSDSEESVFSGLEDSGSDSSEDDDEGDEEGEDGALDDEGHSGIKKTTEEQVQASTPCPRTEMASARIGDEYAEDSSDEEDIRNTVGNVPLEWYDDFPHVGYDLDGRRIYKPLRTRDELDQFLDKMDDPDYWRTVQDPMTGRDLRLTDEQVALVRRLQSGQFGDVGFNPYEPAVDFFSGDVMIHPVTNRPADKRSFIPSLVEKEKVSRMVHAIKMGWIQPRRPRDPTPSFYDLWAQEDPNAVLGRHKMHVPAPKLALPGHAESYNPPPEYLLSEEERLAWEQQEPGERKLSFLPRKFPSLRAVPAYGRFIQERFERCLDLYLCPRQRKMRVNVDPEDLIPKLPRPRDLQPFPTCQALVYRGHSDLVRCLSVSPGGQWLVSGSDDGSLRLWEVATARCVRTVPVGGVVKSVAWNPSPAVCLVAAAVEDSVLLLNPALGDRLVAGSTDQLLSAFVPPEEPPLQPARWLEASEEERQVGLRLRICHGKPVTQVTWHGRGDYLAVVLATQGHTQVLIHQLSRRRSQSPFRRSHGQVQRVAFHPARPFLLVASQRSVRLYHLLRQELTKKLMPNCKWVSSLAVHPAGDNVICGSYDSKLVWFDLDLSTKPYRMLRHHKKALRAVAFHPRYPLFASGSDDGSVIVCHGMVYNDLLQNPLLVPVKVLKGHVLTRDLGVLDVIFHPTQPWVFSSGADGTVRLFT
# Chain of UniProt P24666 (P24666 whole entry, looked up): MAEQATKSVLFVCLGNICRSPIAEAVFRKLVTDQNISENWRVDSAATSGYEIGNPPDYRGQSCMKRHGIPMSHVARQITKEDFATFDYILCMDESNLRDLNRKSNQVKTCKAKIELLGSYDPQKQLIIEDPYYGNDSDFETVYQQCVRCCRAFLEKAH
# Chain of UniProt Q9Y679 (Q9Y679 whole entry, looked up): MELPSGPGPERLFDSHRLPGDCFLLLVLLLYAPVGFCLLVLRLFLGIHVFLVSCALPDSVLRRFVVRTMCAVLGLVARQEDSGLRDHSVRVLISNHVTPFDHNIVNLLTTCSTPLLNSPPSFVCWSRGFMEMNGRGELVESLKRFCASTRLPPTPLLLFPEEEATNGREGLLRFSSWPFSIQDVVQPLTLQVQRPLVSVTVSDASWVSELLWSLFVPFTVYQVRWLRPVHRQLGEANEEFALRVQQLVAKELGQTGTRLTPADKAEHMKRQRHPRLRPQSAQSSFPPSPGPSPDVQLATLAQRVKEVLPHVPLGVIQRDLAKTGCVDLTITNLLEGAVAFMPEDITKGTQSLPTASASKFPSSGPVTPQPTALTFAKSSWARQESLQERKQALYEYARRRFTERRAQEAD
# Chain of UniProt P56211 (P56211 whole entry, looked up): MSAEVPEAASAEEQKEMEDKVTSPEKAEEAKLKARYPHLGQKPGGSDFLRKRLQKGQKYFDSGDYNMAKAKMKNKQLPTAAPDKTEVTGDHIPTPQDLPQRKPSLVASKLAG
# Chain of UniProt Q8N6T3 (Q8N6T3 whole entry, looked up): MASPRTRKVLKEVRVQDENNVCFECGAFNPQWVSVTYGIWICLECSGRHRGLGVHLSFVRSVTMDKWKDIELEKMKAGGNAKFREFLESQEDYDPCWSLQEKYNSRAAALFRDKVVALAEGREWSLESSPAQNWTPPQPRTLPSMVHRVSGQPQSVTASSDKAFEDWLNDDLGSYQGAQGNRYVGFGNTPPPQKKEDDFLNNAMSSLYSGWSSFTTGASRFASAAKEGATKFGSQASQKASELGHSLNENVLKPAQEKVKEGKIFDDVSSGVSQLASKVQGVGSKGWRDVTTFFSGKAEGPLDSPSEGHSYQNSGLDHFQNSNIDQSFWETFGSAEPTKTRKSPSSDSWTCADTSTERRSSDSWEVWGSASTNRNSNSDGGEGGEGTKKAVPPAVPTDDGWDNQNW
# Chain of UniProt Q9UHQ4 (Q9UHQ4 whole entry, looked up): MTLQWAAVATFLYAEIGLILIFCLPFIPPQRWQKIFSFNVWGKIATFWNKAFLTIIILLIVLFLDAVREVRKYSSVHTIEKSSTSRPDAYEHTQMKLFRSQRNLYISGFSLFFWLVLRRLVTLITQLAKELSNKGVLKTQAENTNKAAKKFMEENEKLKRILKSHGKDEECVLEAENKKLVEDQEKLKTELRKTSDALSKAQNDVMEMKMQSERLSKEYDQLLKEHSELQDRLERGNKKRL
Target,log2 fold change [1],log2 fold change (crizotinib),log2 fold change [2],log2 fold change [3],log2 fold change (duvelisib),log2 fold change (gandotinib),log2 fold change (tozasertib),log2 fold change [4],log2 fold change (doramapimod),log2 fold change (ispinesib)
ARL2BP (UniProt Q9Y2Y0),0.077,-0.128,-0.017,-0.038,-0.004,-0.166,0.006,0.044,0.101,-0.042
ACBD6 (UniProt Q9BR61),0.386 (active),-0.36,-0.041,0.075,-0.026,0.076,0.032,0.082,-0.048,-0.14
ASH2L (UniProt Q9UBL3),0.008,0.126,0.046,0.058,0.028,0.004,0.068,0.02,-0.068,0.036
ACSL5 isoform 3 (UniProt Q9ULC5),-0.014,-0.146,0.11,0.009,-0.024,0.021,-0.076,-0.033,0.059,-0.316
AGRN (UniProt O00468),-0.078,-0.01,-0.073,-0.021,-0.162,-0.012,0.026,0.24,0.062,0.009
ATRN (UniProt O75882),-0.049,0.01,0.116,0.087,-0.028,-0.002,-0.003,0.071,-0.238,
ALG3 (UniProt Q92685),-0.067,0.087,0.001,-0.077,0.057,-0.107,-0.019,0.049,0.006,-0.086
ACP1 (UniProt P24666),0.077,-0.063,-0.033,0.165,0.021,-0.083,0.108,0.324,0.141,
APOB (UniProt P04114),0.066,-0.443,0.083,-0.203,0.003,-0.198,-0.085,0.007,-0.288,-0.55 (active)
BST2 (UniProt Q10589),-0.023,0.066,0.006,-0.055,-0.004,-0.016,-0.009,-0.074,0.023,-0.078
AP2A1 (UniProt O95782),-0.011,-0.127,-0.006,-0.237 (active),-0.015,0.01,-0.126,0.02,0.039,0.081
ATP23 (UniProt Q9Y6H3),-0.002,-0.116,0.044,0.072,-0.124,-0.128,0.002,0.046,-0.051,-0.188
ACSM3 (UniProt Q53FZ2),-0.001,-0.002,0.027,-0.095,-0.131,-0.037,-0.001,0.049,0.023,0.226
APPL1 (UniProt Q9UKG1),-0.019,-0.015,-0.078,0.034,0.077,0.123,-0.028,-0.003,0.032,-0.098
AGPAT1 (UniProt Q99943),0.017,0.187,0.043,-0.018,0.041,-0.106,0.012,0.014,0.019,0.096
ARPP19 (UniProt P56211),-0.017,0.059,0.006,-0.106,-0.082,0.019,-0.031,-0.106,-0.037,0.048
ALDH9A1 isoform 3 (UniProt P49189),-0.002,-0.002,0.027,-0.042,0.015,0.063,-0.024,-0.002,-0.004,0.006
ACSF3 (UniProt Q4G176),0.018,0.063,-0.002,0.026,0.014,0.09,0.023,0.022,-0.027,0.174
ALG5 (UniProt Q9Y673),0.005,-0.045,0.06,-0.065,0.11,-0.084,-0.046,0.045,-0.032,0.001
ARFGAP1 (UniProt Q8N6T3),0.009,0.094,0.048,-0.016,-0.011,-0.038,0.138,0.047,-0.13,0.008
AAR2 (UniProt Q9Y312),-0.06,-0.081,0.019,0.054,0.045,-0.29,0.011,0.021,-0.038,0.085
ARL1 (UniProt P40616),0.01,-0.073,0.094,-0.092,-0.004,-0.111,0.028,0.031,0.018,-0.064
AUP1 (UniProt Q9Y679),-0.032,-0.123,0.071,-0.015,-0.05,-0.181,-0.012,0.06,-0.033,-0.41 (active)
ANAPC2 (UniProt Q9UJX6),-0.025,-0.084,0.034,0.035,0.027,-0.044,0.012,0.028,0.022,-0.02
ARL3 (UniProt P36405),0.029,0.041,0.019,-0.017,0.08,0.025,0.033,-0.012,-0.003,0.063
ALKBH5 (UniProt Q6P6C2),0.048,0.032,-0.11,0.013,0.012,0.267,-0.167,-0.055,-0.01,0.007
BOP1 (UniProt Q14137),-0.008,0.11,-0.153,0.064,-0.113,0.025,0.007,0.134,-0.008,-0.114
BLVRB (UniProt P30043),0.04,-0.006,0.036,-0.081,0.016,-0.085,-0.011,0.002,-0.027,-0.012
ACP1 isoform 2 (UniProt P24666),0.008,-0.079,0.016,0.15,0.004,-0.137,-0.09,0.12,0.033,-0.041
BCAP29 isoform 2 (UniProt Q9UHQ4),-0.015,-0.028,0.061,-0.005,-0.006,0.037,-0.019,-0.079,-0.024,-0.245 (active)
